Measured values reported in publication PMC13494018.
A number with no mark means an inactive call. No rule for the calls is given here.

B1: d1r8_design_ppi_838_dldesign_0_cycle1_af2pred (protein)
chain: NAGELLGKALELLEEASRLAKEDYEKAKEAAEKAIEYAEKAAAADPAHAPALVAVKSAARNIIEQAKKNEAARKAA
B2: d1r8_design_ppi_843_dldesign_0_cycle0_af2pred (protein)
chain: AEEARRAEAAARLEAAVAAGQATLVEVNKAAAATGDAALAEAALALSRAIAEGRRLGREGRYEEGAALVEAATKAAKATLAA
B3: d1r8_design_ppi_849_dldesign_0_cycle0_af2pred (protein)
chain: DDAAKAAELTALVLEEEAADPVRAGEVGAARARELGLSAAGILAVLDRVVAEAAPSGETVRALMRAAIEAAQA
B4: d1r8_design_ppi_870_dldesign_0_cycle1_af2pred (protein)
chain: EAEANQQAMNLLMRAAALQPRDREKAREAVEEGRKVAKDEETKKLLEEAVKALDGDVDEAIAVLLETAKKISERAREAAA
B5: d1r8_design_ppi_886_dldesign_0_cycle1_af2pred (protein)
chain: AKAAELAAEGKALAEQLAKEGAADGEKGIELLKQGSALVRELEALGAEDPEYAEAAKAAQAALQAAVAAFAAASIAKAAAA
B6: d1r8_design_ppi_889_dldesign_0_cycle1_af2pred (protein)
chain: AMAAAIAAVAASARAAAAIGRADPAAAPGAAAFLDVAAETLAALAKADPAHAAQANAAAAEARATAAELRAAAAA
B7: d1r8_design_ppi_906_dldesign_0_cycle1_af2pred (protein)
chain: AAEAAERADRGQGTLIAMEAEARLAAIAKAHPEVAALAAAAAERVRAAAPLPAAEVRAVAERELAEVEAALAAA
B8: d1r8_design_ppi_923_dldesign_0_cycle0_af2pred (protein)
chain: AAEMAATAAYVSEVAARAQAEDPSLGPEVNRLFALLARAGAAYAADPAAGAAVAAEARAYAEELDKRLEAAL
B9: d1r8_design_ppi_934_dldesign_0_cycle0_af2pred (protein)
chain: ASALARAESQLAFLNTVADAMATQTGEEGAKIAAEAKAAGDAALAAAKASGTPAAYEAATAQLNALTAQVQRETMARLA
B10: d1r8_design_ppi_934_dldesign_0_cycle1_af2pred (protein)
chain: ASPLERAESLREFLHTVADAMAKNVGAEGQKVADAAKAAGDAAVAAARAAGTPEAYEAARDTLRALTADVIKAYMAALS
B11: d1r8_design_ppi_953_dldesign_0_cycle1_af2pred (protein)
chain: SAAAELALKSLQAALAAAKAAAKAYGPAAAEAHLKNALLLADSYAAATDAAAGAALKAKVEAEAAAAMAAV
B12: d1r11_design_ppi_51_dldesign_0_cycle1_af2pred (protein)
chain: AEVEKKAKEAKKKVEEAKKKMEEAEKAGDAEALRKAAAEANKKAIELASAALAEKDAETAKALAEAAQKLVEIALRANEAMAKLER
B13: d1r11_design_ppi_170_dldesign_0_cycle0_af2pred (protein)
chain: ASPEELTLTARALAFAGGSPEWRPLLQEAIAAYATAEASDPATGAAARAKADAITAELVERYRAAEAAEAAAAA
B14: d1r11_design_ppi_189_dldesign_0_cycle1_af2pred (protein)
chain: AAAEKAKLGFQLLNQLQKAQQAVAAGAAAGATAAEFEALAAQAQKAKEEGKQTILADTVQAAADVVIAAARAAAAAAKARAA
B15: d1r11_design_ppi_223_dldesign_0_cycle1_af2pred (protein)
chain: AAEAQALAAQAKKLADEAAKEAASPKSGELLGKAIELAMQANTLDPALGGQLSKYIAATAAAAAAKAAAEAAA
B16: d1r11_design_ppi_238_dldesign_0_cycle0_af2pred (protein)
chain: AAAAAAAAAAAALAEAAARAAAATDVTTKVGAALTAQNPSVKPITDAAVEKMKQAAAVVADPAKAAAYQKEAGDLLTQALRQVAAARR
B17: d1r11_design_ppi_301_dldesign_0_cycle0_af2pred (protein)
chain: SLLEEAKKLAEELKELLKKAKEALADPEKAKELIKKAEEANKKLVELAVEAAKAGDHESAALANRAALEGQRKIAEIKAQLAA
B18: d1r11_design_ppi_310_dldesign_0_cycle1_af2pred (protein)
chain: EAAAAAALTAKAQALYAKYVAAAKAAQAALAGTEAHKEIAALLAQAEAAADDIGLALALASTAANLAAAKLAAALA
B19: d1r11_design_ppi_322_dldesign_0_cycle0_af2pred (protein)
chain: DTAEKAREVAKKAVEVAKEAAEKDPRAQAVYETAKIVAEGVEALVAAGQTELALRQAETQLKIAEKVLKEVLA
B20: d1r11_design_ppi_369_dldesign_0_cycle0_af2pred (protein)
chain: MQERLDAYNAEAGAALEAAAASTDGARRLALMRKAAGLGLAAAGYAAGPEAGEAAEKQAEARFAAADAALA
B21: d1r11_design_ppi_460_dldesign_0_cycle1_af2pred (protein)
chain: AAEEALKRAEELAKEVIELAEKVPEAAALGKKVREALEAARHGAESLMRAAARSTPEAAAVMNESAIAMNEAAIKLAEELRKEIEKIA
B22: d1r11_design_ppi_627_dldesign_0_cycle1_af2pred (protein)
chain: AEEVAARAAELTRTVHHGSPEEATAAARELTALVAAASPEAAAAGRRAIAETNKALLAETAAARAAAAAAAAAAAAAAAAAAA
B23: d1r11_design_ppi_712_dldesign_0_cycle0_af2pred (protein)
chain: MTPEEKAARLAAAADAYIKMAKAALAAGKLEEAKEFAEAALKAAKEAEKLDPELGAKKAAEAKAVKAEIDAA
B24: d1r11_design_ppi_712_dldesign_0_cycle1_af2pred (protein)
chain: MTPAQQAAQLANQANSYITMAKAALAAGDLETAKEFAELAIEYATQAQKLDPALGTAVKAEAEAVLAQVNAA
B25: d1r11_design_ppi_865_dldesign_0_cycle0_af2pred (protein)
chain: DAELKAQAAKIAKEAIEKAKKAKDKNEVWRYASQGLAQLTRIAAAGSPEVKAFAAEQAKKLTEEAEKIVAAL
B26: d1r11_design_ppi_982_dldesign_0_cycle1_af2pred (protein)
chain: AAAARAQAAQVVADSARAAAKEAEAKAKEAEAKDPAYGKELKANAEKLKAAAEAAEADPAALPEAVKTLIEQTSNMRALEAKLAA
B27: d1r12_design_ppi_87_dldesign_0_cycle1_af2pred (protein)
chain: GAALEEAERLMEEAEAALAQAEATGDQRLLGAAMAAAERAVELATREASPEEAAEVERRAAELFARAAEVSQRIAAALLARAAAQA
B28: d1r12_design_ppi_102_dldesign_0_cycle0_af2pred (protein)
chain: AAAEAAARLAEAEALLAKAKEHAKKAKEAAKAGDLAAANQHATAASAAALAIKELGAPADIQAAADAAVAEAMDAVVAAAKAR
B29: d1r12_design_ppi_153_dldesign_0_cycle1_af2pred (protein)
chain: AAAHEAFVAEVTAVADAAADAASAAWLAGQTAGPEWRAVADRLVALAREALRAAADPARAPEARRAAAEAAALAAEAAALVAAA
B30: d1r12_design_ppi_293_dldesign_0_cycle1_af2pred (protein)
chain: AAAAEAARKAALAAAADAHAAGAQAALRAARQAAERGDPEAARTFMDLALTSAQQARDLYDEAGFPEKGKAVYEATRAAVAEVEALL
B31: d1r12_design_ppi_352_dldesign_0_cycle0_af2pred (protein)
chain: SRARANYAQLVAESAEGGAKAAEAKAKAAKAAGDEATAKKYEEAAELYREGAALAKAGDIAGAVAKINEAAALLAA
B32: d1r12_design_ppi_352_dldesign_0_cycle1_af2pred (protein)
chain: SAARARYAALVAESAEVGAATYDAAAKAAEAAGDAATAAKYKEAAALYKAGADAAKAGDIAAAVAKINAAAALVAA
B33: d1r12_design_ppi_387_dldesign_0_cycle1_af2pred (protein)
chain: MEAARAAFERRKAALEADRAEAEALLADPATAAEGRALLAALAVRAKAYGKLFAAHDPELGAELTALGEEAAALA
B34: d1r12_design_ppi_408_dldesign_0_cycle0_af2pred (protein)
chain: SLELAEAAHAAGRAAAADPARAAEAGALLKDMIAYALAASAAYREAEALRAAGGDQAAIDAAEAEAKAYEAKSKEKAAELKALAAAAA
B35: d1r12_design_ppi_408_dldesign_0_cycle1_af2pred (protein)
chain: MEALAQAGHAANQAAAADPAQAPRAAALLREMIAHARAASAAWLEAQALEAAGGDPAAVAAARAAAAEHQAKAEALAAELKALAEAAA
B36: d1r12_design_ppi_474_dldesign_0_cycle0_af2pred (protein)
chain: KEELKKEIKKLAKKAKEHAEEAKRTAGDLGAMARHTTEAAAAAEKAQALAAKSGDEEAKKLAKEAKEAAAEATEHLVEAARAAA
B37: d1r12_design_ppi_675_dldesign_0_cycle0_af2pred (protein)
chain: DEARRAGALAFAEQLRASFAATRAAAAALPRASAAAALAGIAASAKQLGAVVPEAAELAAEAAAAAAAVAA
B38: d1r12_design_ppi_822_dldesign_0_cycle1_af2pred (protein)
chain: AAAARAAEAAALAAAVTAAAAAVAAAVAAGTPDEGRAAARAFGRAALGAAARLPEVAPAVDAAADVVSDAYVAAVAAR

Molecular target: CD276, Q5ZPR3
Sequence (Q5ZPR3 whole entry): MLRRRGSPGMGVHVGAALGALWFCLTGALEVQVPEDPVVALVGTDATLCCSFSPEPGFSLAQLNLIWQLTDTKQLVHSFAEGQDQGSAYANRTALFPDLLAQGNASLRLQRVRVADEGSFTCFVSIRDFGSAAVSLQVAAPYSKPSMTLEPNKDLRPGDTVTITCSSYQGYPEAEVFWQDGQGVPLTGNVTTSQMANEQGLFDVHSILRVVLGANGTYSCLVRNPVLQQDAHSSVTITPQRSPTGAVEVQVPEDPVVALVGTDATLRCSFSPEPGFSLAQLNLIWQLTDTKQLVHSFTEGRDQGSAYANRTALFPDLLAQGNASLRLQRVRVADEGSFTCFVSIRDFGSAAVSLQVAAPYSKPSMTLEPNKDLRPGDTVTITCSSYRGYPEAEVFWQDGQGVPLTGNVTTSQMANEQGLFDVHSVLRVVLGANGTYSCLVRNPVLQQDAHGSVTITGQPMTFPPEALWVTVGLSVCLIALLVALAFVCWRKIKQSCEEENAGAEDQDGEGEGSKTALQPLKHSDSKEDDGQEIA

Binder | binding in a display sort
B1 | not found
B2 | not found
B3 | not found
B4 | not found
B5 | not found
B6 | not found
B7 | not found
B8 | not found
B9 | not found
B10 | not found
B11 | not found
B12 | not found
B13 | not found
B14 | not found
B15 | not found
B16 | not found
B17 | not found
B18 | not found
B19 | not found

Binder | binding in a display sort
B20 | not found
B21 | not found
B22 | not found
B23 | not found
B24 | not found
B25 | not found
B26 | not found
B27 | not found
B28 | not found
B29 | not found
B30 | not found
B31 | not found
B32 | not found
B33 | not found
B34 | not found
B35 | not found
B36 | not found
B37 | not found
B38 | not found
